The values below come from PMC5540273 (PLoS ONE, 2017).

Common to all, as to settings: concentration: 1 μM,replicates: in singlicate; n = 1
Assay [1] has as its system DYRK1B.
Assay [2] concerns DYRK2.
In assay [3] the test system is EGFR.
The subject of assay [4] is EIF2AK1.
Assay [5] concerns EPHA1.
Assay [6] has as its system EPHA2.
Assay [7] relates to EPHA3.
Assay [8] concerns EPHA4.
Assay [9] concerns EPHA5.
Assay [10] concerns EPHA6.
Assay [11] deals with EPHA7.
For assay [12], the system named is EPHA8.
For assay [13], the system named is EPHB1.
Assay [14] has as its system EPHB2.
Assay [15] relates to EPHB3.
For assay [16], the system named is EPHB4.
Assay [17] deals with EPHB6.
For assay [18], the system named is ERBB2.
Assay [19] concerns ERBB3.
The test system of assay [20] is ERBB4.
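Further: KINOMEscan kinase panel screen.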

With `CS(=O)(=O)c1cccc(CNc2nc(Nc3ccc4c(c3)[C@@H]3C[C@@H]4CNC3=O)ncc2C(F)(F)F)c1`, the “%Inh” value is 6% in assay [1]; 12% in assay [2]; 5% in assay [3]; 0% in [4]; 12% in assay [5]; 2% in [6]. The “%Inh” value amounted to 6% in assay [7]; 2% in assay [8]; 0% in assay [9]; 11% in assay [10]; 63% in [11]; 0% in assay [12]. Besides, the “%Inh” value in assay [13] is on record as 40%; in assay [14], 19%; in assay [15] it was 5%; in [16], 16%; in assay [17], 72%; in assay [18], 15%. Besides, the “%Inh” value in assay [19] is 0%; in [20], 20%.

For `COc1ccc(Nc2nccc(N3CCC(NC(=O)c4cccc(C#N)c4)C3)n2)cc1` (stereo not shown) [GSK1379730], the “%Inh” value is 39% in assay [1]; 0% in [2]; 29% in assay [3]; 0% in assay [4]; 27% in assay [5]; 0% in assay [6]. In addition, the “%Inh” value worked out at 0% in [7]; 0% in assay [8]; 12% in [9]; 0% in [10]; 3% in [11]; 18% in [12]. The “%Inh” value in assay [13] was 0%; in assay [14] it was 0%; in assay [15], 3%; in assay [16], 0%; in [17], 0%; in assay [18], 0%. Moreover, the “%Inh” value in [19] and in assay [20] was 0% in each case.

For `CCOC(=O)N1CCC(n2cnc(-c3ccc(F)cc3)c2-c2ccnc(N)n2)CC1` [SB-219952], the “%Inh” value was found to be 30% in assay [1]; 21% in assay [2]; 32% in assay [3]; 19% in assay [4]; 9% in [5]; 13% in [6]. Besides, the “%Inh” value was found to be 14% in assay [7]; 9% in assay [8]; 0% in [9]; 12% in assay [10]; 1% in assay [11]; 0% in assay [12]. Also, the “%Inh” value in assay [13] was 0%; in [14] it was 7%; in assay [15] it was 11%; in assay [16], 4%; in [17], 30%; in assay [18], 5%. The “%Inh” value in [19] and in assay [20] was 21% in each case.

In the case of `COC(=O)c1cccc(NC(=O)NC2CCN(c3ccnc(NCc4ccc(F)cc4)n3)CC2)c1` [GSK1379860], the “%Inh” value in assay [1] turned out to be 21%; in assay [2] it was 2%; in assay [3] it was 51%; in [4] it was 0%; in [5], 0%; in assay [6], 10%. In addition, the “%Inh” value is 0% in assay [7]; 6% in assay [8]; 0% in assay [9]; 8% in assay [10]; 18% in [11]; 19% in assay [12]. The “%Inh” value in [13] came to 14%; in assay [14], 0%; in [15] it was 11%; in [16] it was 4%; in assay [17], 0%; in assay [18], 21%. Also, the “%Inh” value in assay [19] turned out to be 8%; in assay [20], 6%.

As for `O=C(Nc1n[nH]c2cc(-c3ccco3)ccc12)C1CC1` [SB-737447], the “%Inh” value in assay [1] was 0%; in assay [2], 31%; in [3] it was 9%; in assay [4], 0%; in [5], 0%; in assay [6], 10%. Also, the “%Inh” value in assay [7] is reported as 19%; in [8], 0%; in [9], 0%; in [10], 0%; in [11], 0%; in [12] it was 0%. Besides, the “%Inh” value in [13] is given as 0%; in assay [14], 0%; in assay [15] it was 6%; in [16] it was 0%; in [17] it was 34%; in [18], 0%. The “%Inh” value in assay [19] and in assay [20] was 0% in each case.

As to `CC(C)S(=O)(=O)N1CCN(Cc2ccc3c(c2)nc(NC(=O)c2ccsc2)n3C[C@H](O)c2ccccc2)CC1` [GW635815], the “%Inh” value is 70% in [1]; 21% in assay [2]; 20% in assay [3]; 1% in assay [4]; 0% in assay [5]; 0% in assay [6]. In addition, the “%Inh” value in assay [7] amounted to 11%; in [8] it was 15%; in [9] it was 0%; in [10], 7%; in [11], 10%; in assay [12], 19%. The “%Inh” value came to 35% in [13]; 16% in [14]; 15% in assay [15]; 14% in assay [16]; 0% in assay [17]; 0% in [18]. In addition, the “%Inh” value in [19] and in assay [20] was 0% in each case.

For `OCCn1cc(-c2cnc3nnn(Cc4ccc5ncccc5c4)c3n2)cn1`, the “%Inh” value in [1] was found to be 19%; in [2], 0%; in assay [3], 0%; in assay [4], 0%; in assay [5], 0%; in [6], 0%. The “%Inh” value in [7], in [8], in assay [9], in assay [10], in assay [11] and in assay [12] was 0% each time. For the same compound, the “%Inh” value in assay [13] was 0%; in [14], 0%; in [15], 0%; in assay [16], 0%; in assay [17], 17%; in assay [18] it was 5%. Also, the “%Inh” value in [19] and in assay [20] was 0% each time.

For the compound `Cn1ccc2ncnc(Oc3ccc(NC(=O)Nc4cccc(C(F)(F)F)c4)c(F)c3)c21`, the “%Inh” value in assay [1] is on record as 0%; in assay [2], 0%; in [3] it was 12%; in assay [4], 0%; in assay [5] it was 51%; in assay [6], 94.6%. For the same compound, the “%Inh” value in assay [7] is listed as 58%; in assay [8], 85%; in [9], 85%; in [10], 97.7%; in assay [11] it was 93.8%; in assay [12] it was 98.8%. The “%Inh” value in assay [13] stood at 80%; in [14] it was 90.6%; in assay [15], 74%; in assay [16], 81%; in assay [17], 97.6%; in assay [18], 10%. Besides, the “%Inh” value in assay [19] was 24%; in [20], 2%.
